As a reminder, the viability is a read-out of living cells in per cent, often relative to untreated cells. For orientation: inhibition means the drop in the measured response relative to a control, in per cent.

Data on 10 compounds can be found in PubChem BioAssay.

Experiment [1] can be described thus: HUVEC growth inhibition – cell-based, human, primary screen (AID 575;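 active = viability at or below 30% in both replicate assays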;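 also: 100% = median of untreated cell wells with 0.1% DMSO on each plate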). Particulars: HUVEC proliferation, CellTiter-Glo luminescence, 72 h; at 10 µM; stronger effect = lower value.
A short description of experiment [2]: growth inhibitors of H69AR lung tumor, primary screen, human, duplicate replicates (AID 580;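 active = viability at or under a set limit in both replicates, limit being median viability minus 3 SD, cut at about 48% in these data, passing the limit was not always enough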;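 also: 100% = mean luminescence of untreated wells and 0% = no signal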). Particulars: H69AR lung tumor cells viability, ATP luminescence, 72 h; at 10 µM; stronger effect = lower value.
Experiment [3] is described as follows: reversal of MRP1-mediated doxorubicin resistance, pilot screen, H69AR cells, doxorubicin co-treatment (AID 601;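 active = viability loss from added drug above about 55%, and viability with drug at most 40%, in both replicates, limit read from the data, passing the limit was not always enough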). Particulars: CellTiter-Glo, 72 h, at 10 µM; for differential viability (reversal): stronger effect = higher value. Background: In ATP-based viability assays light output follows the ATP content of the culture.
The nature of experiment [4]: 384-well plate pilot, post-Golgi transport modulator project, inhibition of yeast transport mutant growth (AID 636; in the data active = inhibition above about 31%). Particulars: absorbance 615 nm, about 18 h, stronger effect = higher value.
Experiment [5] can be described thus: growth suppression of yeast trafficking mutant, preliminary HTS, modulators of trafficking downstream of Golgi apparatus project, 1536-format plate, OD 615 nm (AID 637; in the data active = inhibition above about 30%). Particulars: yeast transport mutant growth, absorbance 615 nm, 18 h; stronger effect = higher value.
Experiment [6] can be described thus: OD615 S. cerevisiae growth inhibition, permissive medium, pilot counter-assay, permissive growth control for S. cerevisiae lifespan shortening project (AID 705;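 active = growth inhibition above 25% in both replicates, a cutoff set 3 SD above the mean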). Particulars: OD615, 24 h, at 10 µM, stronger effect = higher value.
A short description of experiment [7]: Restrictive medium S. cerevisiae growth inhibition, OD615, pilot screen of yeast lifespan reduction project, restrictive growth control (AID 706;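 active = growth inhibition above a set limit, 3 SD over mean compound inhibition, in both replicates, cut at about 43% in these data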;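 also: modified DeaD lifespan yeast strain shifted to restrictive glucose medium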). Particulars: OD615, 48 h, at 10 µM, stronger effect = higher value.
A short description of experiment [8]: viability gain of MRP-1-high H69AR cells under doxorubicin, pilot screen, MRP-1 activator project, CellTiter-Glo, duplicate (AID 807).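 Also: compound pretreatment 18-22 h then 72 h combined with doxorubicin; 0% = doxorubicin alone and 100% = vehicle without doxorubicin.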 Particulars: H69AR viability with doxorubicin, CellTiter-Glo luminescence; at 10 µM; stronger effect = higher value.
Experiment [9] in a line: growth suppression of beta-catenin knockout HCT116, pilot screen, human colon tumor cells (AID 823;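 active = cell viability at or below a set limit in both duplicate runs, the limit being the all-compound median minus 4 SD, cut at about 23% in these data, passing the limit was not always enough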;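 also: 0% = wells killed by 20 µM Hyamine and 100% = untreated DMSO cell wells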). Particulars: CellTiter-Glo, 60 h, at 10 µM, stronger effect = lower value.
The nature of experiment [10]: growth suppression of PTEN-deleted HCT116, pilot screen, cell-based, HCT116 clonal line, CellTiter-Glo (AID 824;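 active = viability at or below 27.92% in each of two runs, the all-compound median minus 4 SD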;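 also: 0% = 20 µM Hyamine control and 100% = vehicle cell control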). Particulars: 60 h, at 10 µM, stronger effect = lower value.
A short description of experiment [11]: inhibitors of the yeast RAM network, pilot screen, dse1pr::URA3 reporter, 5-FOA selection (AID 869;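 active = inhibition over a set limit, the all-compound mean plus 3 SD, in both replicate runs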;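 also: 0% = DMSO wells with no growth and 100% = 10 µM 1-NA-PP1 with full growth; RAM network block rescues cells from 5-FOA so hits raise OD615 growth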). Particulars: S. cerevisiae dse1pr::URA3 5-FOA growth, OD615, 2 d; at 10 µM; stronger effect = higher value; strain carries analog-sensitive mutant Cbk1 kinase.
Experiment [12] can be described thus: RAM signaling pathway blockade in yeast – S. cerevisiae, Pdr1DBD-CYC8 efflux-inhibited sensitized strain, primary screen (AID 1298;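 active = RAM network inhibition above 8.4% in each of two replicates, 3 SD over the compound average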;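 also: 0% = DMSO untreated cells without growth and 100% = 10 µM 1-NA-PP1 full growth; higher means more yeast growth rescued from 5-FOA killing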). Particulars: S. cerevisiae cbk1-as DSE1-URA3 strain, 5-FOA growth OD615, 2 d; at 50 µM; stronger effect = higher value.
Where [13] appears, read: H69AR cells + 2 uM doxorubicin, measured here: viability with 2 uM doxorubicin, stronger effect = lower value.
Where [14] appears, read: H69AR cells, compound alone cytotoxicity.

Records with an inconclusive call do not appear. The source made the active and inactive calls.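 The calls were made as follows, unless noted: active = viability increase at or above a cutoff of the median across tested compounds plus 3 SD (cut at about 8.5% in these data, passing the limit was not always enough); inconclusive = some gains above the cutoff, reason not given; inactive = the rest.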

On to `O=C(CN1C(=O)NC(Cc2ccccc2)C1=O)Nc1ccccc1` (stereo not given), for which the viability in experiment [1] was 101% (inactive); in experiment [2], 96.7% (inactive); in experiment [3] (setting [13]) it was 96.9%; in [3] (setting [14]), 96.7%; in experiment [9] it was 97.8% (inactive); in [10], 94.6% (inactive). Moreover, the differential viability (reversal) in [3] (H69AR cells + 2 uM doxorubicin) is -0.17% (inactive). In addition, the inhibition in experiment [4] was -1.17% (inactive); in [5], -0.63% (inactive); in experiment [11] it was 1.85% (inactive). The growth inhibition in experiment [6] was -11.6% (inactive); in [7], -16.5% (inactive). The viability increase in experiment [8] is 1.83% (inactive). Besides, the RAM network inhibition in [12] is 0.35% (inactive).
As to `O=C(CCCCCn1c(=O)[nH]c2ccsc2c1=O)N1CCCCC1`, the viability in experiment [1] was 102% (inactive); in experiment [2], 95% (inactive); in experiment [3] (setting [13]) it was 89.2%; in experiment [3] (setting [14]), 95%; in experiment [9] it was 96.9% (inactive); in experiment [10], 99% (inactive). In addition, in experiment [3] (H69AR cells + 2 uM doxorubicin), the differential viability (reversal) is 5.84% (inactive). Moreover, the inhibition in experiment [4] was -2.5% (inactive); in experiment [5] it was 7.62% (inactive); in [11], 0.36% (inactive). Also, the growth inhibition in experiment [6] is 1.02% (inactive); in experiment [7] it was -1.91% (inactive). The viability increase in experiment [8] is -1.28% (inactive). Further, the RAM network inhibition in experiment [12] is -0.43% (inactive).
As for `COc1ccccc1NC(=O)N(Cc1ccccc1)c1ccccn1`, the viability in experiment [1] was 83.4% (inactive); in [2], 85.3% (inactive); in experiment [3] (setting [13]), 91.2%; in [3] (setting [14]) it was 85.3%; in [9], 87% (inactive); in experiment [10], 88.6% (inactive). For the same compound, the differential viability (reversal) in experiment [3] (H69AR cells + 2 uM doxorubicin) is -5.91% (inactive). Also, the inhibition in [4] is -5.58% (inactive); in experiment [5] it was -4.92% (inactive); in experiment [11], 2.24% (inactive). The growth inhibition was -9.36% (inactive) in [6] and -2.62% (inactive) in [7]. The viability increase in experiment [8] was 0.35% (inactive). Also, in [12], the RAM network inhibition is 6.47% (inactive).
Turning to `O=C(NCCc1cccc(Cl)c1)c1cccnc1`, the viability is 87.9% (inactive) in [1]; 103% (inactive) in experiment [2]; 76.8% in experiment [3] (setting [13]); 103% in experiment [3] (setting [14]); 98.9% (inactive) in [9]; 98.3% (inactive) in experiment [10]. Moreover, in experiment [3] (H69AR cells + 2 uM doxorubicin), the differential viability (reversal) was 26.5% (inactive). Further, the inhibition in [4] was -2.21% (inactive); in [5], 5.4% (inactive); in experiment [11], 0.32% (inactive). The figures for the growth inhibition in experiment [6] and in [7] were -1.24% (inactive) and 10.7% (inactive), respectively. In addition, the viability increase in [8] was -0.51% (inactive). The RAM network inhibition in experiment [12] was 1.21% (inactive).
Consider `Cc1nnc(N(Cc2ccco2)C(=O)c2cccc(C#N)c2)s1`, for which the viability in experiment [1] was 84.1% (inactive); in [2] it was 94.6% (inactive); in [3] (setting [13]) it was 97.9%; in [3] (setting [14]), 94.6%; in experiment [9], 103% (inactive); in [10], 98.5% (inactive). In [3] (H69AR cells + 2 uM doxorubicin), the differential viability (reversal) was -3.37% (inactive). Besides, the inhibition is -1.69% (inactive) in experiment [4], -6.35% (inactive) in experiment [5] and 1.8% (inactive) in [11]. Further, the growth inhibition in experiment [6] is -6.52% (inactive); in experiment [7], 6.42% (inactive). For the same compound, the viability increase in experiment [8] is -0.66% (inactive). Besides, the RAM network inhibition in experiment [12] was 4.13% (inactive).
On to `Cc1ccc(S(=O)(=O)c2nc(-c3ccco3)oc2SCC(=O)NCC2CCCO2)cc1` (stereo not given), for which the viability is 101% (inactive) in [1]; 92.8% (inactive) in [2]; 86.4% in [3] (setting [13]); 92.8% in experiment [3] (setting [14]); 101% (inactive) in experiment [9]; 104% (inactive) in experiment [10]. The differential viability (reversal) in experiment [3] (H69AR cells + 2 uM doxorubicin) was 6.32% (inactive). Besides, the inhibition is -0.13% (inactive) in experiment [4], -3.02% (inactive) in [5] and 1.47% (inactive) in [11]. Also, the growth inhibition was 0.025% (inactive) in [6] and 0.35% (inactive) in [7]. For the same compound, the viability increase in [8] was -2.88% (inactive). Moreover, the RAM network inhibition in experiment [12] was 2.72% (inactive).
For the compound `COc1ccc(C2C(C#N)=C(C)NC3=C2C(=O)CC(C)(C)C3)c(OC)c1` (stereo not given), the viability is 88.9% (inactive) in experiment [1]; 95.3% (inactive) in experiment [2]; 71.8% in [3] (setting [13]); 95.3% in experiment [3] (setting [14]); 97.6% (inactive) in [9]; 91.4% (inactive) in [10]. For the same compound, the differential viability (reversal) in experiment [3] (H69AR cells + 2 uM doxorubicin) is 23.5% (inactive). In addition, the inhibition is -1.3% (inactive) in [4], -2.7% (inactive) in experiment [5] and 0.825% (inactive) in [11]. Also, the figures for the growth inhibition in experiment [6] and in experiment [7] were -22.8% (inactive) and -14.1% (inactive), respectively. For the same compound, the viability increase in [8] was -1.62% (inactive). Also, the RAM network inhibition in experiment [12] is 1.94% (inactive).
Turning to `COc1cccc2cc(C(=O)Nc3cccnc3N3CCOCC3)c(=O)oc12`, the viability is 101% (inactive) in experiment [1]; 94.3% (inactive) in experiment [2]; 84.2% in [3] (setting [13]); 94.3% in [3] (setting [14]); 101% (inactive) in experiment [9]; 98.8% (inactive) in [10]. Moreover, the differential viability (reversal) in [3] (H69AR cells + 2 uM doxorubicin) is 10.1% (inactive). Further, the inhibition in experiment [4] is -4.03% (inactive); in experiment [5], 3.65% (inactive); in experiment [11], 3.31% (inactive). In addition, the values for the growth inhibition in experiment [6] and in experiment [7] were -8.22% (inactive) and -21.8% (inactive), respectively. The viability increase in experiment [8] was -3.74% (inactive). Also, in [12], the RAM network inhibition is 1.45% (inactive).
For the compound `O=C(COC(=O)C1(c2ccccc2F)CCCC1)NC1CCS(=O)(=O)C1` (stereo not given), the viability in [1] is 118% (inactive); in experiment [2], 97.2% (inactive); in experiment [3] (setting [13]), 93.9%; in experiment [3] (setting [14]), 97.2%; in experiment [9] it was 99.4% (inactive); in experiment [10], 95.3% (inactive). Also, the differential viability (reversal) in experiment [3] (H69AR cells + 2 uM doxorubicin) was 3.27% (inactive). In addition, the inhibition in experiment [4] is -1.69% (inactive); in [5] it was -2.06% (inactive); in [11], 0.035% (inactive). For the same compound, the growth inhibition in experiment [6] was 5.97% (inactive); in experiment [7], 2.54% (inactive). Further, the viability increase in experiment [8] was -0.5% (inactive). The RAM network inhibition in experiment [12] was 3.94% (inactive).
In the case of `Cc1ccc(C)c(NC(=O)C2CCC(C)(C(=O)O)C2(C)C)c1` (stereo not given), the viability in experiment [1] was 98.8% (inactive); in experiment [2] it was 97.8% (inactive); in experiment [3] (setting [13]) it was 92.1%; in experiment [3] (setting [14]), 97.8%; in experiment [9], 97% (inactive); in experiment [10], 99% (inactive). For the same compound, in experiment [3] (H69AR cells + 2 uM doxorubicin), the differential viability (reversal) is 5.67% (inactive). Also, the figures for the inhibition in experiment [4], in [5] and in experiment [11] were 2.08% (inactive), -0.79% (inactive) and 0.355% (inactive), respectively. Also, the figures for the growth inhibition in [6] and in [7] were -12.8% (inactive) and -13.8% (inactive), respectively. Also, the viability increase in experiment [8] is -1.13% (inactive). Further, the RAM network inhibition in experiment [12] was 0.93% (inactive).
